{"source": "PubChem BioAssay AID2315", "about": "(National Center for Advancing Translational Sciences (NCATS), 2010)", "note": "Out of some 290,000 compounds screened, about 27,000 (9.3%) were called active. Cut-off read from the data, not from the text of the source: active = inhibition mostly above about 28% (no sharp cut-off); inactive = mostly below about 43%. For the sample, actives were picked, then their nearest neighbours and some compounds at random.", "data": [{"test": "A qHTS for Small Molecule Inhibitors of Shiga Toxin; note: 0% is about no effect", "details": "Vero cells, Shiga toxin protein synthesis inhibition reporter; at 38.7 µM, stronger effect = higher value", "values": [{"smiles": "COCCN1C(=O)N(c2ccc(Cl)cc2)C(=O)C1CC(=O)Nc1cc(OC)cc(OC)c1", "note": "(stereo not given)", "inhibition": "0.637% (inactive)"}, {"smiles": "CC(C)NC(=O)c1ccc(Cl)cc1Cl", "inhibition": "8.65% (inactive)"}, {"smiles": "Cc1cc(NC(=O)c2ccco2)c(=O)n(Cc2c(F)cccc2Cl)c1", "inhibition": "1.74% (inactive)"}, {"smiles": "O=c1[nH]c(-c2cccs2)nc2ccccc12", "inhibition": "32.8% (inactive)"}, {"smiles": "CCc1nccn1CCC(=O)N1CCCC(N2CCN(c3ccccc3F)CC2)C1", "note": "(stereo not given)", "inhibition": "-3.27% (inactive)"}, {"smiles": "O=C(CN1CCN(c2ccccn2)CC1)NC1CCCCC1", "inhibition": "-9.42% (inactive)"}, {"smiles": "CCOc1cc(/C=C(\\C#N)c2nc(-c3cccs3)c(NC(C)=O)s2)ccc1O", "inhibition": "-0.261% (inactive)"}, {"smiles": "CN(C)c1ccc(-c2nnc(-c3cccnc3)o2)cc1", "inhibition": "104% (active)"}, {"smiles": "Cn1c(=O)c2c(nc(NCCNC(=O)c3ccco3)n2Cc2ccccc2F)n(C)c1=O", "inhibition": "-9.7% (inactive)"}, {"smiles": "COc1ccc(CNC(=O)c2cc(C(=O)C3CC3)c[nH]2)cc1", "inhibition": "27.9% (inactive)"}, {"smiles": "CC(=O)Cc1nsc(NC(=O)c2ccc(COc3ccc(C)cc3)o2)n1", "inhibition": "-9.97% (inactive)"}, {"smiles": "CCN(CC)c1ccc(/C=N/NC(=O)CNC(=O)c2cccnc2)cc1", "inhibition": "-12.8% (inactive)"}, {"smiles": "O=C(Nc1ccccc1C(=O)Nc1ccncc1)c1ccc([N+](=O)[O-])cc1", "inhibition": "-5.25% (inactive)"}, {"smiles": "COc1ccc(C(CNC(=O)COc2ccccc2OC)N2CCCCC2)cc1", "note": "(stereo not given)", "inhibition": "-20.7% (inactive)"}, {"smiles": "O=S(=O)(Nc1ccc(Oc2ncccn2)c(Cl)c1)c1ccc(F)cc1", "inhibition": "-3.73% (inactive)"}, {"smiles": "COCCNC(=O)COc1ccc(N(C)S(=O)(=O)c2ccc3ccccc3c2)cc1", "inhibition": "-8.35% (inactive)"}, {"smiles": "O=C(O)c1cccc(N=NN2CCCCCC2)c1", "inhibition": "139% (active)"}, {"smiles": "COc1ccc(C(=O)C2CCCN(C(=O)c3cc(C)on3)C2)cc1F", "note": "(stereo not given)", "inhibition": "-1.62% (inactive)"}, {"smiles": "CCn1c(C)cc(=O)cc1-c1ccc(Cl)cc1", "inhibition": "-5.82% (inactive)"}, {"smiles": "CC(=O)c1c(C)oc2ccc(NS(=O)(=O)c3ccc(C(=O)O)cc3)cc12", "inhibition": "18.1% (inactive)"}, {"smiles": "COc1ccc(OC)c(NC(=O)Cc2cccs2)c1", "inhibition": "9.31% (inactive)"}, {"smiles": "CCOCCCNC(=O)C(NC(=O)CNC(=O)c1ccccc1)c1ccc(OC)cc1", "note": "(stereo not given)", "inhibition": "-6.33% (inactive)"}, {"smiles": "CC(C)(C)NC(=O)CSC(=Nc1ccccc1F)NC#N", "inhibition": "33.9% (active)"}, {"smiles": "COC(=O)c1c(NC(=O)C2CC(C)=C(C)CC2C(=O)O)sc2c1CCCCC2", "note": "(stereo not given)", "inhibition": "-7.33% (inactive)"}, {"smiles": "COc1cccc(CSc2nc3nc(C)cc(C)n3n2)c1", "inhibition": "-3.55% (inactive)"}, {"smiles": "O=C(NCc1cccnc1)C12CC3CC(CC(C3)C1)C2", "inhibition": "11.5% (inactive)"}, {"smiles": "CC1CCN(C(=O)c2ccc3c(=O)n4c(nc3c2)CCCCC4)CC1", "inhibition": "19.9% (inactive)"}, {"smiles": "COc1ccccc1N(CC(=O)NC1CCCC1)C(=O)C1(C)CC(=O)N=C2C=CC(C)=CN21", "note": "(stereo not given)", "inhibition": "-13.3% (inactive)"}, {"smiles": "Cc1ccc(NC(=O)CCC(=O)N/N=C/c2ccco2)c(C)c1", "inhibition": "9.07% (inactive)"}, {"smiles": "Oc1ccc(/C=N/Nc2nc(-c3ccccc3F)nc3ccccc23)c(O)c1", "inhibition": "16% (inactive)"}, {"smiles": "COc1cccc(NC(=O)CN(C)CC(=O)Nc2ccc3c(c2)CCC3)c1", "inhibition": "-9.55% (inactive)"}, {"smiles": "O=C(CSc1nc2ccccc2o1)N/N=C/c1ccccc1C(=O)O", "inhibition": "41.2% (inactive)"}, {"smiles": "CN1CCC(=O)N([C@H](CO)Cc2ccccc2)CC1", "inhibition": "-4.98% (inactive)"}, {"smiles": "O=C(N/N=C/c1c[nH]c2ccccc12)c1ccccc1O", "inhibition": "46.2% (active)"}, {"smiles": "Cc1nn(CC(=O)Nc2ccc(F)cc2)c(=O)c2ccccc12", "inhibition": "-1.35% (inactive)"}, {"smiles": "CC(=O)OCc1cc2cc(C)ccc2[nH]c1=O", "inhibition": "-8.28% (inactive)"}, {"smiles": "CCCNC(=O)c1ccc(N2CCC3(CC2)CC(c2ccc(Cl)cc2)=NO3)c([N+](=O)[O-])c1", "inhibition": "0.364% (inactive)"}, {"smiles": "Cc1ccc(-n2c(C)cc(C(=O)CSc3nnc4ccccn34)c2C)cc1", "inhibition": "48.6% (active)"}, {"smiles": "COc1ccc2cc(-c3[nH]ncc3CNCCn3nc(C)cc3C)ccc2c1", "inhibition": "67.7% (active)"}, {"smiles": "O=C(Cc1c(F)cccc1Cl)Nc1ncc([N+](=O)[O-])s1", "inhibition": "75.5% (active)"}, {"smiles": "CCCc1cc(-c2nc(-c3ccc(C)cc3)cs2)ccn1", "inhibition": "68% (active)"}, {"smiles": "CCCCN(C)CCCNC(=O)c1cc(-c2cccs2)nc2ccccc12", "inhibition": "-4.77% (inactive)"}, {"smiles": "O=C(O)c1ccccc1-c1ccccc1C(=O)Nc1cccc2ccccc12", "inhibition": "-18.7% (inactive)"}, {"smiles": "CCOC(=O)c1cc(S(=O)(=O)NCCc2ccc(OC)c(OC)c2)cn1C", "inhibition": "-9.15% (inactive)"}, {"smiles": "O=C(Nc1cccc(NC(=O)c2ccc(Br)cc2)c1)c1ccccc1", "inhibition": "-7.53% (inactive)"}, {"smiles": "Cc1cc(C)nc(N/N=C/c2c(CO)cnc(C)c2O)n1", "inhibition": "3.16% (inactive)"}, {"smiles": "Cc1ccccc1N1CCN(C2CCCN(C(=O)c3cn4c(C)cccc4n3)C2)CC1", "note": "(stereo not given)", "inhibition": "-3.16% (inactive)"}, {"smiles": "O=C(c1cc2c(s1)CCC2)N1CCN(c2ccccc2)CC1", "inhibition": "44.1% (inactive)"}, {"smiles": "CCN1CCN(c2ccc(NC(=O)c3cnccn3)cc2)CC1", "inhibition": "48.5% (active)"}, {"smiles": "CC(C(=O)NC1CCS(=O)(=O)C1)N1C(=O)/C(=C/c2ccc(Cl)cc2)SC1=S", "note": "(stereo not given)", "inhibition": "-2.44% (inactive)"}, {"smiles": "Cc1ccc(NC(=O)CNCc2ccccn2)cc1S(=O)(=O)N(C)C", "inhibition": "40.8% (inactive)"}, {"smiles": "CCCN1CCn2c3c(c4cc(Br)ccc42)CCCC31", "note": "(stereo not given)", "inhibition": "31.7% (active)"}, {"smiles": "CN1CCN(C(=O)C(=O)c2cn(CC(=O)N3CCCC3)c3ccccc23)CC1", "inhibition": "-13% (inactive)"}, {"smiles": "COc1cccc(/C=N/Nc2cc(C)nc(-c3ccccc3O)n2)c1O", "inhibition": "38.3% (active)"}, {"smiles": "O=S(O)S(=O)(=O)O", "inhibition": "6.15% (inactive)"}, {"smiles": "CCOc1ccc(N(CC(=O)NCCOc2ccccc2OC)S(=O)(=O)c2ccccc2)cc1", "inhibition": "21.1% (inactive)"}, {"smiles": "CC(Nc1nc(C(F)(F)F)nc2ccccc12)c1cccs1", "note": "(stereo not given)", "inhibition": "29.3% (inactive)"}, {"smiles": "COc1cc(NC(=O)CCNC(=O)Cn2ccc3ccccc3c2=O)cc(OC)c1OC", "inhibition": "11.7% (inactive)"}, {"smiles": "NC(=O)CN1CCCC1c1ccc2c(c1)OCCO2", "note": "(stereo not given)", "inhibition": "-2.56% (inactive)"}, {"smiles": "CCC(Oc1ccccc1C)C(=O)Nc1ccc(S(=O)(=O)Nc2cc(C)on2)cc1", "note": "(stereo not given)", "inhibition": "-4.41% (inactive)"}, {"smiles": "O=C(C1CC(=O)N(c2ccc(Br)cc2)C1)N1CCCC1", "note": "(stereo not given)", "inhibition": "-22.5% (inactive)"}, {"smiles": "CN(C)CCCNC(=O)c1cc(C(=O)Cc2ccc(Cl)cc2)c[nH]1", "inhibition": "-5.52% (inactive)"}, {"smiles": "Cc1ccc(Cn2cc(C(=O)NN)c(=O)c3ccc(F)cc32)cc1", "inhibition": "-5.32% (inactive)"}, {"smiles": "O=C(Cc1ccc(Cl)c(Cl)c1)Nc1ccc(SC(F)F)cc1", "inhibition": "43% (active)"}, {"smiles": "Cc1ccc(-c2nc(C)sc2CC(=O)O)cc1", "inhibition": "-13.7% (inactive)"}, {"smiles": "O=C(CCCN1C(=O)/C(=C/c2cccs2)SC1=S)Nc1ccc(O)cc1", "inhibition": "42.3% (inactive)"}, {"smiles": "Cc1nc2ccccc2cc1OCc1ccc(F)cc1", "inhibition": "29.8% (active)"}, {"smiles": "O=c1oc2cc(O)ccc2cc1-c1ccc(F)cc1", "inhibition": "70% (active)"}, {"smiles": "COc1ccc(C(=O)Nc2sc(C)c(C)c2CN2CCOCC2)cc1", "inhibition": "82.5% (active)"}, {"smiles": "O=S(=O)(NC1CCCCC1N1CCCCC1)c1ccc(Cl)cc1", "note": "(stereo not given)", "inhibition": "-21.5% (inactive)"}, {"smiles": "CCc1ccc(-c2cc(C)no2)cc1S(=O)(=O)NCCc1ccc(S(N)(=O)=O)cc1", "inhibition": "-11% (inactive)"}, {"smiles": "CCOC(=O)C(C)n1cnc2c(nnn2-c2cccc(OC)c2)c1=O", "note": "(stereo not given)", "inhibition": "41% (active)"}, {"smiles": "COc1ccc(Oc2c(Cl)cnn(-c3ccccc3)c2=O)cc1", "inhibition": "-10.6% (inactive)"}, {"smiles": "CN(CC(=O)NCc1ccc(Cl)cc1)S(=O)(=O)c1cccs1", "inhibition": "45.6% (inactive)"}, {"smiles": "CC(=O)OCCN(CCCn1c(-c2ccncc2)nc2ccccc21)c1nc(-c2ccc(C)cc2)cs1", "inhibition": "-1.86% (inactive)"}, {"smiles": "CCOc1cccc(NC(=O)C2CCCN(S(=O)(=O)c3ccc(OC)cc3)C2)c1", "note": "(stereo not given)", "inhibition": "-14.4% (inactive)"}, {"smiles": "CCCC(C)c1nnc(NC(=O)C2CC(=O)N(c3ccc(OCC)cc3)C2)s1", "note": "(stereo not given)", "inhibition": "-3.18% (inactive)"}, {"smiles": "COc1ccc(N2CCN(C(C)=C3C(=O)c4ccccc4C3=O)CC2)cc1", "inhibition": "66.2% (active)"}, {"smiles": "O=C(CSc1ccccc1)Nc1nnc(/C=C/c2ccccc2)s1", "inhibition": "-38.9% (inactive)"}, {"smiles": "CCOC(=O)c1c(-c2ccccc2)oc2ccc(OCC(N)=O)cc12", "inhibition": "-3.18% (inactive)"}, {"smiles": "O=C(NCCCn1ccnc1)c1ccccc1F", "inhibition": "-3% (inactive)"}, {"smiles": "COc1ccc(NC(=O)NCc2ccc3c(c2)OCO3)c(OC)c1", "inhibition": "-9.62% (inactive)"}, {"smiles": "Cc1ccc2c(c1)C1CN(C)CCC1N2C(=S)Nc1ccc(Cl)cc1Cl", "note": "(stereo not given)", "inhibition": "14.7% (inactive)"}, {"smiles": "CCc1[nH]nc(C(=O)N2CCCC(CO)(Cc3ccc(F)cc3F)C2)c1C", "note": "(stereo not given)", "inhibition": "-13.8% (inactive)"}, {"smiles": "CCC(C(=O)NC1CCCC1)N(C(=O)Cn1nnc(-c2ccc(C)o2)n1)c1ccc(OC)c(OC)c1", "note": "(stereo not given)", "inhibition": "-7.44% (inactive)"}, {"smiles": "Cc1cnc(C(=O)OCc2c(C)cc(C(C)(C)C)cc2C)cn1", "inhibition": "-2.67% (inactive)"}, {"smiles": "O=C(NC(=S)N1CCCCC1c1cccnc1)c1ccccc1", "note": "(stereo not given)", "inhibition": "3.14% (inactive)"}, {"smiles": "Cc1ccc(-c2ccnc3[nH]n(-c4ccccc4)c(=O)c23)cc1", "inhibition": "17.7% (inactive)"}, {"smiles": "CC(C)(C)c1ccc(NC(=O)NCc2ccco2)cc1", "inhibition": "74.2% (active)"}, {"smiles": "COc1ccc(NC(=O)CCN2C(=O)/C(=C/c3ccc4c(c3)OCO4)SC2=S)cc1", "inhibition": "-2.97% (inactive)"}, {"smiles": "O=C(Nc1ccccc1)c1ccc2nsnc2c1", "inhibition": "64.7% (active)"}, {"smiles": "O=C(NCCc1nnc2ccc(SCC(=O)N3CCOCC3)nn12)c1ccccc1", "inhibition": "-1.17% (inactive)"}, {"smiles": "O=C(NCc1ccco1)c1ccc([N+](=O)[O-])cc1Cl", "inhibition": "-6.09% (inactive)"}, {"smiles": "CSCCC(NS(=O)(=O)c1ccc(C)cc1)C(=O)NCCc1c[nH]c2ccccc12", "note": "(stereo not given)", "inhibition": "-5.02% (inactive)"}, {"smiles": "CC(=O)Nc1cccc(NC(=O)c2ccc3c(c2)CCN3S(C)(=O)=O)c1", "inhibition": "6.84% (inactive)"}]}]}
